Experimental data as given in PubChem BioAssay (NCI).
Compounds without any hit were thinned out: in the full panel of roughly 79,000, 15% have a hit. Unmarked numbers belong to inactive results. Active and inactive are the calls of the source. Rule as the data show it: active = growth inhibition above about 70%; inactive = the rest.

Legend:
[1] = NCI Yeast Anticancer Drug Screen. Data for the rad50 strain (AID 155);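 also: 0% = growth of vehicle-only cultures of the same strain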; details: S. cerevisiae rad50 strain growth inhibition; at 50.0 µM; active compounds read high
In short: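 Cells are treated with compound, grown, and their growth is then scored against vehicle-only cultures of the same repair-deficient yeast strain.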

[2] = NCI Yeast Anticancer Drug Screen. Data for the mec2-1 strain (AID 157); details: S. cerevisiae mec2-1 strain, at 50.0 µM, active compounds read high
In short: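 Mutant yeast (mec2-1) grown with compound; growth inhibition relative to vehicle control reported.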

[3] = NCI Yeast Anticancer Drug Screen. Data for the sgs1 mgt1 strain (AID 161);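 also: 0% = growth of cultures given vehicle only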; details: S. cerevisiae sgs1 mgt1 strain, at 50.0 µM, active compounds read high
In short: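 Percent growth inhibition was derived by comparing compound-exposed mutant yeast with vehicle-exposed cultures. The strain carries alterations in DNA damage repair.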

[4] = NCI Yeast Anticancer Drug Screen. Data for the cln2 rad14 strain (AID 165);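 also: 0% = growth equal to vehicle treated cultures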; details: S. cerevisiae cln2 rad14 strain, at 50.0 µM, active compounds read high
In short: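 Readout is yeast growth inhibition versus vehicle-treated controls, using a strain with cln2 and rad14 alterations exposed to compound.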

[5] = NCI Yeast Anticancer Drug Screen. Data for the bub3 strain (AID 167); details: S. cerevisiae bub3 mutant strain, at 50.0 µM, active compounds read high
In short: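 Part of a panel of yeast mutants defective in DNA damage repair or cell cycle regulation. Each strain is grown with compound, and inhibition is calculated relative to solvent-treated cultures.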

[6] = NCI Yeast Anticancer Drug Screen. Data for the mlh1 rad18 strain (AID 175); details: S. cerevisiae mlh1 rad18 strain growth inhibition; at 50.0 µM; active compounds read high
In short: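 Genetically defined yeast (DNA repair-deficient) exposed to compounds; growth inhibition determined relative to vehicle.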

Compound	growth inhibition [1]	growth inhibition [2]	growth inhibition [3]	growth inhibition [4]	growth inhibition [5]	growth inhibition [6]
Cc1ccc2c(O)c3c(cc2c1O)C(=O)c1ccccc1C3=O	30.2%	0.75%	20.4%	21.3%	-0.85%	31.2%
CCOC(=O)N1N=NC(c2ccccc2)C1(c1ccccc1)N1CCOCC1 (centres undefined)	38.8%	-14.8%	30.3%	4.05%	10.4%	8.7%
C=C(C)C(=O)OC1C[C@H](COC(C)=O)C2CC=C(CO)C2C2OC(=O)C(=C)[C@H]12 (some centres undefined)	16.9%	15.1%	10.2%	-1.25%	-1.25%	25.1%
N#CC1CCCC(c2ccccc2)(C2CCCCC2)C1=O (centres undefined)	7.4%	13.1%	10.2%	26.4%	2.85%	-0.9%
CC(C)CCC[C@@H](C)[C@H]1CC[C@H]2[C@@H]3CC=C4C[C@@H]([n+]5ccccc5)CC[C@]4(C)[C@H]3CC[C@]12C	-2.45%	-9.8%	0.95%	8.15%	-14.1%	-7.55%
O=C(NC1CCCCC1)C1C(=O)C(=O)N(C2CCCCC2)C1=O (centres undefined)	-14.5%	-1.35%	-13.9%	-8.65%	-5.8%	-28.2%
CCCCCCCCCCCCCCCCCCNC(=O)c1c(Br)c(Br)cc(Br)c1C(=O)O	-1.45%	8.55%	13.2%	-8.35%	-3.7%	6.75%
Cc1ccc([N+](=O)[O-])cc1NC(=O)C(=O)Cc1cc(=O)oc2cc(O)ccc12	-4.85%	-22.9%	-28.3%	23.9%	-16.1%	-6.25%
Cc1no[n+]([O-])c1C(=O)NN	6.35%	6.6%	-14.3%	-46.8%	-20.1%	-12.4%
CCc1ccc(/C=C/C(=O)C(C)CN(C)C)cc1 (centres undefined)	-4.9%	26.1%	-2.3%	22.1%	13.9%	9.85%
O=C1CC2CCCCC2CC1c1ccccc1 (centres undefined)	6.35%	-0.4%	-4.55%	-22.6%	-22.5%	-12.2%
CCC1(CC)C(=O)N(C(=O)c2cc(OC)c(OC)c(OC)c2)N(C(=O)c2cc(OC)c(OC)c(OC)c2)C1=O	13.2%	-0.1%	-2.2%	-11%	6.75%	14.8%
NC(=S)SC1=NNC2(C(=O)N1)c1ccccc1-c1ccccc12	-11.6%	-33.6%	14.2%	-6.7%	5.7%	14.6%
O=C1CN(CCCN2CCOCC2)CC(=O)N2Cc3ccccc3CN12	-25.9%	-3.8%	-9.45%	-0.45%	2.95%	3.7%
CN(C)c1ccc(C=C(C(=O)O)C(=O)O)cc1	-5.2%	15.3%	-8.1%	19.4%	15.7%	15.5%
Nc1ccc2ccc(S(=O)(=O)O)cc2c1	-17.7%	-19.9%	-31.4%	-23.3%	-8.8%	-17.9%
O=C1CCCS(=O)(=O)CCC1	7.4%	11.5%	-8.2%	-3.5%	0.9%	54.1%
CCCCCCCc1cc(OC(=O)c2c(C)cc(OC)cc2O)cc(O)c1C(=O)O	13.4%	-16.2%	8.65%	-10%	-14.2%	16.8%
COC1/C=C/OC2(C)Oc3c(C)c(O)c4c(O)c(c(C5SCCS5)c(O)c4c3C2=O)NC(=O)/C(C)=C\C=C\C(C)C(O)C(C)C(O)C(C)C(O)C1C (centres undefined)	5.15%	19.1%	-10.8%	4.85%	0%	36.9%
CC(=O)CC(=O)Nc1cc(C)c(NC(=O)CC(C)=O)cc1C	26.2%	26.6%	31.1%	7.55%	38.8%	30.6%

Compound	growth inhibition [1]	growth inhibition [2]	growth inhibition [3]	growth inhibition [4]	growth inhibition [5]	growth inhibition [6]
O=C(O)C/C(=C\c1ccccc1)C(=O)O	-3.15%	-25.9%	-17.4%	4%	-24.2%	-30.9%
C=CCNC(=S)N(Cc1ccccc1)Cc1ccccc1	86.2% (active)	80% (active)	91.9% (active)	82.9% (active)	88.7% (active)	86.5% (active)
Cc1cc(S(=O)(=O)O)cc(C(C)(C)C)c1O	-15.6%	-11.4%	6.3%	6.25%	-2.45%	-20.6%
N=c1ccc2nc(N)nn(O)c-2c1	-1.2%	12.1%	2.9%	-3.4%	-37.3%	-44%
CCN(CC)CCOc1ccc(/C(C#N)=C/c2ccc(OCCN3CCCCC3)cc2)cc1	35%	20.9%	57.3%	64.9%	26.2%	33.5%
COC(=O)C1C(O)C(C)C(OC(C)=O)C(C)/C=C\C=C(C)C(=O)Nc2c(C)c(OC(C)=O)c3c(c2O)C(=O)C(C)=C2OCOC(=C23)C(C)=CC(C)(O)C(O)C(C)C1O (centres undefined)	3.25%	-18.8%	15.7%	3.35%	26.8%	20.9%
ClC1=CC(Cl)=C2N=C(N3CCCC3)N=C3N=C(C(Cl)(Cl)Cl)N=C1N32	-2.8%	22.6%	3.6%	-13.4%	3.2%	-20.4%
Cc1c([N+](=O)[O-])ccn1C	-1.55%	10.9%	-5.7%	9.25%	7.2%	-3.7%
O=c1[nH]cc(CO)c(=O)[nH]1	0.35%	4.8%	-1.7%	6%	11.9%	-4%
CC(C)OC1(c2ccccc2)c2cccc3cccc(c23)C1(O)c1ccccc1 (centres undefined)	18.2%	-3.6%	22.8%	7.7%	3.35%	6.75%
CCCC1=NC(C(F)(F)F)(C(F)(F)F)N=C(N2CCOCC2)O1	0.95%	7.25%	-2.3%	4.55%	27.1%	1.45%
O=C1OC(c2ccc(Cl)cc2)=N/C1=C\c1ccc(Cl)c(Cl)c1	35.7%	19.1%	59.4%	19.2%	38.5%	31.7%
COC1=C(O)C(=O)C(OC)=C(O)C1=O	-19.5%	-8.65%	-13.5%	-1.4%	9.75%	-19.6%
CC(=O)C1SCC[S+]1C (centres undefined)	-19.8%	-7.6%	-10.6%	13.4%	-9.2%	-10.8%
CC(=O)OCC1OC(OC(C)=O)C(NC(=O)C[NH-])C(OC(C)=O)C1OC(C)=O.CC(=O)OCC1OC(OC(C)=O)C(NC(=O)C[NH-])C(OC(C)=O)C1OC(C)=O.[Cl][Pt+2][Cl] (centres undefined)	-2.75%	-19.4%	-5.85%	-42.9%	1.7%	21.9%
O=C(COCC(=O)N/N=C/c1ccc(Cl)cc1Cl)N/N=C\c1cc(Cl)cc(Cl)c1	-21.1%	-1.65%	0.75%	37.2%	-1%	-12.2%
CC1(C)CC(=O)c2c([nH]c(=S)c(C#N)c2-c2ccc(Br)cc2)C1	-37.3%	-13.1%	-27.4%	-11.8%	-8.7%	-42.1%
CC1=C(C(=O)NNC(=O)C[N+](C)(C)C)CC(C(=O)NNC(=O)C[N+](C)(C)C)=C(C)N1	-12.4%	-21.1%	-10.9%	-31.2%	-13.2%	-39.9%
COc1ccc(Cl)[n+]([O-])n1	-20.3%	-4.15%	-2%	0.8%	-10.3%	-29.6%
